Assay results from PubChem BioAssay (NCI).
About 79,000 compounds went through this panel and 15% of them were active in at least one assay; those are over-represented in the sample as a whole. The source made the active and inactive calls. No stated cut-off is given here; in the data, active means growth inhibition above about 70%; inactive means the rest.

Experiments:
[1] = NCI Yeast Anticancer Drug Screen. Data for the rad52 strain (AID 147);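 further: 0% = growth of vehicle-treated control cultures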; conditions: S. cerevisiae rad52 mutant growth inhibition, active compounds read high
Method in brief: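 Read-out: growth inhibition versus vehicle-treated controls. Cells were a DNA repair-deficient yeast strain treated with compounds.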

[2] = NCI Yeast Anticancer Drug Screen. Data for the wt1 strain (AID 149);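 further: 0% = growth of vehicle-treated wt1 cultures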; conditions: S. cerevisiae wt1 strain (SPY 50644) growth inhibition, active compounds read high
Method in brief: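 Compounds are added to wt1 yeast cultures. Growth is then measured. Inhibition is expressed relative to vehicle-treated controls.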

[3] = NCI Yeast Anticancer Drug Screen. Data for the rad50EPP+ strain (AID 151);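 further: 0% = growth of vehicle-treated control cultures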; conditions: S. cerevisiae rad50 mutant strain, active compounds read high
Method in brief: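 Growth inhibition read against vehicle controls in rad50EPP+ yeast, a strain altered in DNA damage repair, after compound exposure.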

[4] = NCI Yeast Anticancer Drug Screen. Data for the rad50 strain (AID 155);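 further: 0% = growth of vehicle-only cultures of the same strain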; conditions: S. cerevisiae rad50 strain growth inhibition, active compounds read high
Method in brief: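 Inhibition values express reduced yeast growth in compound-treated cultures relative to vehicle-treated controls.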

[5] = NCI Yeast Anticancer Drug Screen. Data for the mec2-1 strain (AID 157); conditions: S. cerevisiae mec2-1 strain, active compounds read high
Method in brief: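 Yeast mec2-1 mutant treated with compound. Readout: growth inhibition vs vehicle controls.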

[6] = NCI Yeast Anticancer Drug Screen. Data for the rad14 strain (AID 159);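 further: 0% = growth of vehicle-treated control cultures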; conditions: S. cerevisiae rad14 strain growth inhibition, active compounds read high
Method in brief: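 A mutant yeast strain defective in DNA damage repair is treated with compound; inhibition of its growth is scored against untreated, vehicle-exposed cultures.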

[7] = NCI Yeast Anticancer Drug Screen. Data for the sgs1 mgt1 strain (AID 161);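 further: 0% = growth of cultures given vehicle only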; conditions: S. cerevisiae sgs1 mgt1 strain, active compounds read high
Method in brief: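 Mutant yeast exposed to compound; growth scored against vehicle-only wells.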

[8] = NCI Yeast Anticancer Drug Screen. Data for the CLN2oe strain (AID 163);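 further: 0% = growth of vehicle-only control cultures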; conditions: S. cerevisiae CLN2oe strain, active compounds read high
Method in brief: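 Read-out: yeast growth inhibition, expressed relative to vehicle-only controls. The strain bears an engineered cell-cycle alteration.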

[9] = NCI Yeast Anticancer Drug Screen. Data for the cln2 rad14 strain (AID 165);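 further: 0% = growth equal to vehicle treated cultures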; conditions: S. cerevisiae cln2 rad14 strain, active compounds read high
Method in brief: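 cln2 rad14 yeast strain; compound exposure; growth inhibition read vs vehicle controls.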

[10] = NCI Yeast Anticancer Drug Screen. Data for the bub3 strain (AID 167); conditions: S. cerevisiae bub3 mutant strain, active compounds read high
Method in brief: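 Steps: expose the mutant yeast strain to compound; grow alongside vehicle-treated cultures; measure growth; express inhibition against the vehicle cultures.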

[11] = NCI Yeast Anticancer Drug Screen. Data for the wt2 strain (AID 169);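 further: 0% = growth of vehicle-treated yeast cultures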; conditions: S. cerevisiae wt2 strain growth inhibition, active compounds read high
Method in brief: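 Read-out: growth inhibition versus vehicle-treated control cultures after compound exposure of the yeast strain.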

[12] = NCI Yeast Anticancer Drug Screen. Data for the mlh1 strain (AID 171);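 further: 0% = growth of vehicle-treated control cultures of the same strain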; conditions: S. cerevisiae mlh1 strain growth inhibition, active compounds read high
Method in brief: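 Read-out: growth inhibition versus vehicle controls. Strain: engineered yeast with a defined DNA repair or cell cycle defect, compound-treated.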

[13] = NCI Yeast Anticancer Drug Screen. Data for the sgs1 strain (AID 173);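 further: 0% = growth of vehicle-only control cultures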; conditions: S. cerevisiae sgs1 mutant, active compounds read high
Method in brief: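 Read-out: yeast growth inhibition relative to vehicle controls, following compound exposure of a strain with a defined DNA repair/cell cycle alteration.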

[14] = NCI Yeast Anticancer Drug Screen. Data for the mlh1 rad18 strain (AID 175); conditions: S. cerevisiae mlh1 rad18 strain growth inhibition, active compounds read high
Method in brief: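 Yeast w/ defined DNA-repair lesions; compound exposure; growth vs vehicle controls → % inhibition.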

[15] = NCI Yeast Anticancer Drug Screen. Data for the rad18 strain (AID 177); conditions: S. cerevisiae rad18 mutant growth inhibition, active compounds read high
Method in brief: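 Readout: growth inhibition vs vehicle controls. Cells: genetically altered yeast strain, DNA repair defect.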

[16] = at 5.0 µM (retest, dose inferred, filed as 0.5)
[17] = at 50.0 µM (retest, dose inferred, filed as 5.0)

Measured: growth inhibition

Cc1cccc2c1N=C(C(F)(F)F)CC2=O
inactive: [1]; at 1.2 µM 4% | [1]; at 3.7 µM 7% | [1]; at 11.0 µM 10% | [1]; at 33.0 µM 20% | [1]; at 100.0 µM 46% | [2]; at 1.2 µM -2% | [2]; at 3.7 µM -1% | [2]; at 11.0 µM 2% | [2]; at 33.0 µM 1% | [2]; at 100.0 µM 31% | [3]; at 1.2 µM 2% | [3]; at 3.7 µM 3% | [3]; at 11.0 µM 10% | [3]; at 33.0 µM 33% | [3]; at 100.0 µM 48% | [4]; at 1.2 µM 9% | [4]; at 3.7 µM 15% | [4]; [16] -120% | [4]; at 11.0 µM 23% | [4]; at 33.0 µM 24% | [4]; [17] 9% | [4]; at 50.0 µM 43.7% | [4]; at 100.0 µM 46% | [5]; at 1.2 µM 2% | [5]; at 3.7 µM 1% | [5]; [16] -43% | [5]; at 11.0 µM -5% | [5]; at 33.0 µM 9% | [5]; [17] 40% | [5]; at 50.0 µM 35% | [5]; at 100.0 µM 54% | [6]; at 1.2 µM 3% | [6]; at 3.7 µM -5% | [6]; at 11.0 µM 0% | [6]; at 33.0 µM 7% | [6]; at 100.0 µM 39% | [7]; [16] -44% | [7]; [17] 65% | [7]; at 50.0 µM 45% | [8]; at 1.2 µM -5% | [8]; at 3.7 µM -3% | [8]; at 11.0 µM 3% | [8]; at 33.0 µM 8% | [8]; at 100.0 µM 43% | [9]; [16] -49% | [9]; [17] 45% | [9]; at 50.0 µM 49.6% | [10]; at 1.2 µM -2% | [10]; at 3.7 µM -2% | [10]; [16] -61% | [10]; at 11.0 µM -1% | [10]; at 33.0 µM 1% | [10]; [17] 33% | [10]; at 50.0 µM 25% | [10]; at 100.0 µM 37% | [11]; at 1.2 µM -2% | [11]; at 3.7 µM -2% | [11]; at 11.0 µM -1% | [11]; at 33.0 µM 6% | [11]; at 100.0 µM 40% | [12]; at 1.2 µM -1% | [12]; at 3.7 µM 2% | [12]; at 11.0 µM 1% | [12]; at 33.0 µM 8% | [12]; at 100.0 µM 38% | [13]; at 1.2 µM 1% | [13]; at 3.7 µM -2% | [13]; at 11.0 µM 0% | [13]; at 33.0 µM 27% | [13]; at 100.0 µM 48% | [14]; [16] -100% | [15]; at 1.2 µM 0% | [15]; at 3.7 µM 1% | [15]; at 11.0 µM 3% | [15]; at 33.0 µM 9% | [15]; at 100.0 µM 43%
active: [14]; [17] 71% | [14]; at 50.0 µM 76.8%

N#C/C(=C\c1ccccc1)c1ccccc1F
inactive: [1]; at 1.2 µM -1% | [1]; at 3.7 µM -3% | [1]; at 11.0 µM -2% | [1]; at 33.0 µM -1% | [1]; at 100.0 µM 3% | [2]; at 1.2 µM 1% | [2]; at 3.7 µM 1% | [2]; at 11.0 µM 2% | [2]; at 33.0 µM 1% | [2]; at 100.0 µM 1% | [3]; at 1.2 µM 2% | [3]; at 3.7 µM 2% | [3]; at 11.0 µM 9% | [3]; at 33.0 µM 16% | [3]; at 100.0 µM 21% | [4]; at 1.2 µM -4% | [4]; at 3.7 µM 3% | [4]; [16] 6% | [4]; at 11.0 µM -2% | [4]; at 33.0 µM 2% | [4]; at 50.0 µM 44.1% | [4]; at 100.0 µM 10% | [5]; at 1.2 µM 2% | [5]; at 3.7 µM 0% | [5]; [16] -11% | [5]; at 11.0 µM 4% | [5]; at 33.0 µM -4% | [5]; [17] 69% | [5]; at 50.0 µM 41.7% | [5]; at 100.0 µM -4% | [6]; at 1.2 µM -2% | [6]; at 3.7 µM -1% | [6]; at 11.0 µM 1% | [6]; at 33.0 µM 1% | [6]; at 100.0 µM 5% | [7]; [16] -8% | [7]; at 50.0 µM 45.9% | [8]; at 1.2 µM 13% | [8]; at 3.7 µM 9% | [8]; at 11.0 µM 11% | [8]; at 33.0 µM 14% | [8]; at 100.0 µM 8% | [9]; [16] -10% | [9]; [17] 17% | [9]; at 50.0 µM 6.15% | [10]; at 1.2 µM -31% | [10]; at 3.7 µM -21% | [10]; [16] -17% | [10]; at 11.0 µM -6% | [10]; at 33.0 µM -10% | [10]; at 50.0 µM 34.9% | [10]; at 100.0 µM -7% | [11]; at 1.2 µM -3% | [11]; at 3.7 µM -2% | [11]; at 11.0 µM -1% | [11]; at 33.0 µM -1% | [11]; at 100.0 µM 4% | [12]; at 1.2 µM -1% | [12]; at 3.7 µM 2% | [12]; at 11.0 µM 0% | [12]; at 33.0 µM -6% | [12]; at 100.0 µM 10% | [13]; at 1.2 µM -1% | [13]; at 3.7 µM -1% | [13]; at 11.0 µM 1% | [13]; at 33.0 µM 1% | [13]; at 100.0 µM 2% | [15]; at 1.2 µM -2% | [15]; at 3.7 µM -5% | [15]; at 11.0 µM -7% | [15]; at 33.0 µM -14% | [15]; at 100.0 µM -15%
active: [4]; [17] 89% | [7]; [17] 90% | [10]; [17] 88%

CC(=O)Oc1ccc(N2C(=O)C3c4[nH]c5ccccc5c4C4CCC(C(C)(C)C)CC4C3C2=O)cc1 (stereo unspecified)
active: [1]; at 3.7 µM 87% | [1]; at 11.0 µM 96% | [1]; at 33.0 µM 96% | [1]; at 100.0 µM 90% | [2]; at 11.0 µM 98% | [2]; at 33.0 µM 95% | [2]; at 100.0 µM 95% | [4]; at 3.7 µM 91% | [4]; [16] 98% | [4]; at 11.0 µM 96% | [4]; at 33.0 µM 95% | [4]; [17] 98% | [4]; at 50.0 µM 98.5% | [4]; at 100.0 µM 92% | [5]; at 3.7 µM 71% | [5]; [16] 99% | [5]; at 11.0 µM 98% | [5]; at 33.0 µM 98% | [5]; [17] 98% | [5]; at 50.0 µM 98.5% | [5]; at 100.0 µM 95% | [6]; at 11.0 µM 97% | [6]; at 33.0 µM 97% | [6]; at 100.0 µM 95% | [7]; [16] 98% | [7]; [17] 98% | [7]; at 50.0 µM 98.5% | [8]; at 3.7 µM 92% | [8]; at 11.0 µM 98% | [8]; at 33.0 µM 97% | [8]; at 100.0 µM 97% | [9]; [16] 83% | [9]; [17] 98% | [9]; at 50.0 µM 98.6% | [10]; [16] 98% | [10]; at 11.0 µM 97% | [10]; at 33.0 µM 96% | [10]; [17] 98% | [10]; at 50.0 µM 98.5% | [10]; at 100.0 µM 94% | [11]; at 11.0 µM 98% | [11]; at 33.0 µM 98% | [11]; at 100.0 µM 96% | [12]; at 11.0 µM 98% | [12]; at 33.0 µM 97% | [12]; at 100.0 µM 94% | [13]; at 11.0 µM 97% | [13]; at 33.0 µM 97% | [13]; at 100.0 µM 94% | [14]; [16] 98% | [14]; [17] 98% | [14]; at 50.0 µM 98% | [15]; at 3.7 µM 82% | [15]; at 11.0 µM 96% | [15]; at 33.0 µM 95% | [15]; at 100.0 µM 93%
inactive: [1]; at 1.2 µM 7% | [2]; at 1.2 µM 15% | [2]; at 3.7 µM 64% | [3]; at 1.2 µM -23% | [3]; at 3.7 µM -26% | [3]; at 11.0 µM -26% | [3]; at 33.0 µM -6% | [3]; at 100.0 µM 6% | [4]; at 1.2 µM -14% | [5]; at 1.2 µM -4% | [6]; at 1.2 µM -15% | [6]; at 3.7 µM 18% | [8]; at 1.2 µM 16% | [10]; at 1.2 µM -28% | [10]; at 3.7 µM 64% | [11]; at 1.2 µM -4% | [11]; at 3.7 µM 25% | [12]; at 1.2 µM -15% | [12]; at 3.7 µM 36% | [13]; at 1.2 µM -7% | [13]; at 3.7 µM 52% | [15]; at 1.2 µM 13%
